Sampled rows, rich in hits. Any-hit rate of the full collection: about 7.1%.
Lassa entry: Lassa virus entry inhibition | 18,000 tested, 4.1% active | AID 720533 | Lassa virus pseudotyped entry inhibition, cell-based qHTS | Potency, µM (series often up to 49.2 µM), actives largely listed as inhibitors
Marburg entry: inhibitors of Marburg virus binding or entry into cells. Marburg virus pseudotype entry/binding inhibition, cell-based. 18,000 tested, 6.5% active. Potency, µM (titrated, usually from 49.2 µM), hits mostly inhibitors. AID 720532
Hits are given with their value; - = inactive; ? = inconclusive; . = no result shown; ! = a repeat was not active; [ ] = dose if it differs, or a comment. Calls come from the whole dose curve; tested in HEK293 cells.

SMILES	Lassa entry	Marburg entry
CC(=O)O.CC(=O)O.[Cd]	7.94µM	2.82µM
O=S1(=O)[C@H]2C[C@H]3O[C@]2(CN1Cc1ccc(C(F)(F)F)cc1)[C@@H]1O[C@@H]13	-	-
NC(Cc1ccc(O)c(O)c1)C(=O)O (centres undefined)	-	1.6µM
COc1ccc2cc1Oc1ccc(cc1)CC1c3cc(c(OC)cc3CCN1C)Oc1c(OC)c(OC)cc3c1C(C2)N(C)CC3 (centres undefined)	11.2µM	1.58µM
NC[C@H]1O[C@H](O[C@H]2[C@H](O[C@@H]3O[C@H](CO)[C@@H](O)[C@H]3O)C(O)[C@H](N)C[C@@H]2N)[C@H](N)[C@@H](O)[C@@H]1O (some centres undefined)	-	-
S=C=S	-	-
COc1ccc([C@]23Cc4ccccc4[C@H](O2)C2=C(CCCC2=O)O3)cc1	-[8.59 µM]	-[8.59 µM]
COC(=O)C1=C(C)N(Cc2ccccc2)C(=NCCc2cccnc2)NC1c1ccc(Br)cc1 (centres undefined)	-[8.59 µM]	-[8.59 µM]
CC(NC(=O)c1ccco1)c1nnc2n1CCN(Cc1ccc(N(C)C)cc1)CC2 (centres undefined)	-	-
Cc1onc(-c2c(F)cccc2Cl)c1C(=O)N[C@@H]1C(=O)N2[C@@H]1SC(C)(C)[C@@H]2C(=O)O	-	-
CCCCCCCCc1[se]c2ccccc2c1I	-	-
COC(=O)[C@@]1(C)CCC[C@@]2(C)c3ccc(O)c(C(C)C)c3CCC21 (some centres undefined)	11µM	13µM
CCCc1ccc(C(=O)O)cc1	-	-
C[C@@H]1CC[C@H]2[C@@H](C)C(=O)O[C@@H]3O[C@@]4(C)CC[C@@H]1[C@]32OO4	2.2µM	1.8µM
CCOC(=O)Nc1ccc2c(c1)N(C(=O)CN(C)C)c1ccccc1CC2	?	40µM
COc1ccc(CN2CCOc3ccc(CN4CCN(CCO)CC4)cc3C2)c2ccccc12	?	11µM
CCn1c(-c2nonc2N)nc2c(C#CC(C)(C)O)ncc(OC3CCNCC3)c21	.	3.97µM
COCc1c(C(=O)NCC2CCCN(C)C2)cnn1-c1ncc2c(n1)-c1ccccc1CCC2 (centres undefined)	-	-
CN(C)CCCn1cc(C2=C(c3c[nH]c4ccccc34)C(=O)NC2=O)c2ccccc21	?	7.08µM
C=CCN1CC[C@]23c4c5ccc(O)c4OC2C(=O)CC[C@]3(O)C1C5 (some centres undefined)	-	-
COC(=O)CC1C2(C)CC34OC5(C)O[C@@]6(C7/C(=C(/OC)C(C)C)C(=O)OC(c8ccoc8)[C@@]7(C)C(OC(=O)C(C)C)C(OC)[C@]6(O5)[C@@]13C)C(OC)[C@]4(OC)C2OC(C)=O (some centres undefined)	?	7.1µM
F/C(COc1ccc2c(c1)[nH]c1ccccc12)=C1/CN2CCC1CC2	?	13µM
CN(C)Cc1c[nH]c2ccccc12	-	-
N#CCCn1cnc2c1NC=NC2Cl (centres undefined)	-	-
Cc1ccccc1C(=O)N1CC/C(=N\OS(=O)(=O)O)c2ccc(Cl)cc21	-	-
SMILES	Lassa entry	Marburg entry
COc1cccc(-c2coc3ccc(Br)cc3c2=O)c1	-	-
Cn1cc(CNC2CCN(c3cccc(NC(=O)c4cccnc4)c3)CC2)cn1	-	-
O=C(NCC1(N2CCCCC2)CCCCC1)c1ccc(-n2cc(NC(=O)c3cccnc3)cn2)cc1	-	4µM
COc1cc(C(=S)N2CCOCC2)cc(OC)c1OC	-	-
C#CCN1C(=O)CC[C@@]23C1=NC(C(=O)OC)=C(C(=O)OC)[C@@H]2N(C)c1ccccc13	-[8.59 µM]	-[8.59 µM]
CCCCCCCCCCCCCCCC(=O)OC[C@@H](O)[C@H]1OC[C@H](O)[C@H]1O	-	-
Cc1ccccc1-c1nc(NCCN2CCOCC2)c2ccccc2n1	-	-
COc1ccc(N2C[C@H](Cc3ccccc3)[C@@H](CC(=O)Nc3ccccc3)C2=O)cc1	.	-
CC[C@H](C(=O)[C@H](C)[C@H](O)[C@H](C)CCc1ccc(C)c(O)c1C(=O)O)[C@H]1O[C@](CC)([C@@H]2CC[C@@](O)(CC)[C@H](C)O2)C[C@H]1C	?	2.8µM
Nc1ccccc1S(=O)(=O)Nc1cccc2cccnc12	18µM	7.1µM
COCC(=O)Nc1cc(C(=O)N2CC3(C)CC2CC(C)(C)C3)c2c(c1)nc(-c1ccncc1)n2C (centres undefined)	-	-
CC1CCC2C(C)C(=O)OC3O[C@]4(C)CCC1[C@@]32OO4 (some centres undefined)	-	-
COc1ccc(-c2nc3cc(C)ccc3cc2CN(C(=O)c2cccs2)C2CC2)cc1OC	?	-
Cc1ccsc1CN1CCc2nnc(CCNC(=O)c3ccc(F)cc3)n2CC1	-	-
COc1ccccc1C1CN(Cc2cccc(O)c2)Cc2ccccc2O1 (centres undefined)	-	-
C[C@H]1[C@H](NC(=O)/C(=N/OC(C)(C)C(=O)O)c2csc(N)n2)C(=O)N1S(=O)(=O)O (stereo in doubt)	-	-
C=CCOC(=O)N[C@@H](c1ccc(Br)cc1)C(C(C)=O)C(C)=O	-	-
Cc1cc2nc3ccc(=[N+](C)C)cc-3sc2cc1N	22µM	13µM
CO[C@H]1C[C@H](O[C@@H]2/C(C)=C/C[C@@H]3C[C@@H](C[C@]4(CC[C@H](C)[C@@H](C5CCCCC5)O4)O3)OC(=O)[C@@H]3C=C(C)/C(=N/O)[C@H]4OC/C(=C\C=C\[C@@H]2C)[C@]43O)O[C@@H](C)[C@@H]1O	-	-
C[N+](C)(CCCCCC[N+](C)(C)CCCN1C(=O)c2ccccc2C1=O)CCCN1C(=O)c2ccccc2C1=O	-	-
CN(C)c1ccc2nc3ccc(=[N+](C)C)cc-3sc2c1	11µM	3.5µM
COC(=O)[C@H](Cc1ccccc1)NC(=O)[C@@H](N)CC(=O)O	-	-
C=CCOC(=O)N[C@H](/C(C(=O)OC)=C(\C)NCc1ccccc1)c1cccc(OC)c1	-	-
OCc1ccc(Cl)cc1Cl	-	-
CC(=O)OC1CCC23C(=O)OC45CCC(C6=CC(=O)OC6)C4(C)CCC2C5CCC3(O)C1 (centres undefined)	1.3µM	0.56µM
SMILES	Lassa entry	Marburg entry
CCCCCC(=O)O[C@@]1(C(C)=O)CCC2C3CCC4=CC(=O)CC[C@@]4(C)C3CC[C@]21C (some centres undefined)	22µM	10µM
O=[N+]([O-])c1ccc(O)c([N+](=O)[O-])c1	-	-
C=CCOC(=O)C(C(C)=O)[C@@H](NC(=O)OC)c1cccc(C)c1 (some centres undefined)	-[8.59 µM]	?
C[C@@H]([C@H](O)c1ccccc1)N(C)C	-	-
CC(NC(=O)c1cc(F)ccc1F)c1nnc2n1CCN(Cc1ccco1)CC2 (centres undefined)	-	-
CCCCC/C=C\C/C=C\C/C=C\C/C=C\CCCC(=O)Nc1ccc(O)cc1C	12.6µM	?
Cc1ccnn1CC(=O)N1CCOc2c(cc(-c3csc4ccccc34)cc2OC2CCOC2)C1 (centres undefined)	-	-
COc1cc2nc(N(C)C)c(CNCc3cccc4ccccc34)cc2c(OC)c1OC	-	?
COC(=O)C1CCN(Cc2ccc3c(c2)CN(C(=O)c2cc(C)oc2C)CCO3)CC1	-	-
CC1O[C@@H](O[C@@H]2C(O)C[C@H](O[C@@H]3C(O)C[C@@H](OC4CC[C@@]5(C)C6CC(O)[C@@]7(C)C(C8=CC(=O)OC8)CC[C@@]7(O)C6CC[C@@H]5C4)OC3C)OC2C)CC(O)[C@H]1O (some centres undefined)	1µM	0.562µM
CCC(=O)O[C@@](Cc1ccccc1)(c1ccccc1)[C@@H](C)CN(C)C	-	-
NC(N)=NCCNS(=O)(=O)c1cccc2cnccc12	-	-
C=C1CC[C@H](O)CC1=C/C=C1\CCC[C@]2(C)[C@@H]([C@H](C)CCCC(C)(C)O)CC[C@@H]12	13µM	-
O=C(NCc1ccccn1)c1cnn(-c2ncc3c(n2)-c2ccccc2CC3)c1C1CC1	-	-
COC(=O)N1C(c2ccccc2)=Cc2ccccc2C1C1(C(=O)OC)CCCC1=O (centres undefined)	-	?
CC(C)ON(CC(=O)NO)S(=O)(=O)c1ccc(-c2ccccc2)cc1	-	-

Screening data deposited in PubChem BioAssay by National Center for Advancing Translational Sciences (NCATS).
